# In ChEMBL document CHEMBL3988442, “University of Dundee, Small-Polar-MMV Screening Library” (2021):
# The whole screen tested about 69,000 compounds, of which about 1,000 (1.4%) showed an effect of 50% or more. This excerpt belongs to a sample that is enriched for strong results.
# Test system: Leishmania donovani
# Experiment: Leishmania intramacrophage assay
# Type: functional, organism-based
# Design: scale not given: in the data most compounds retested in dose-response had high values
Compound,"Percent Effect (30.3 µM, […])","Percent Effect (30 µM, 30.03 µM)"
CN(C)c1ccc(CC(=O)N[C@@H]2CCNC[C@H]2O)cc1,,-29.81%
Cc1nc(C(=O)N(C)CC2CCCO2)nn1-c1ccccc1C(C)C (stereo not drawn),0.9975%,
CNc1nc(C(=O)N2C[C@H]3CC[C@@H]2CN(S(C)(=O)=O)C3)cs1,50.94%,
Cc1ccc(C(=O)N(CC2CCCO2)c2ccncc2)o1 (stereo not drawn),23.81%,
COc1cccc(CN2CCCC3(CCN(C(=O)c4ccco4)C3)C2)c1 (stereo not drawn),,53.43%
c1ccc(Cn2cc(CNc3ncnc4c3CCNCC4)cn2)cc1,13.57%,
Cc1cnc(C)c(N2CCCC(CO)(Cc3ccccc3C)C2)n1 (stereo not drawn),58.45%,
Cl.O=C(Nc1cc(C(F)(F)F)c[nH]c1=O)C1CCCCN1 (stereo not drawn),10.48%,
CN(C)CCn1cc(NC(=O)NC(C)(C)c2nccs2)cn1,7.741%,
CN1CC(=O)N(c2ccccc2)CC12CCN(C(=O)c1cnccn1)C2.O=C(O)C(F)(F)F (stereo not drawn),4.293%,
CO[C@H]1CN(C(=O)c2cccnc2)[C@@H]2CCCO[C@H]12.O=C(O)C(F)(F)F,4.595%,
Cc1ccc2c(n1)N(CCN(C)C)CCN(C(=O)c1ccc[nH]1)C2.O=C(O)C(F)(F)F.O=C(O)C(F)(F)F,,20.64%
Cc1nnc(CCNC2CCN(c3ncnc4c(C)csc34)CC2)s1,,49.19%
Cc1ccc(-n2cnc(Cl)c2CO)cc1,12.87%,
COc1ccccc1C1(CNc2snc(Cl)c2C#N)CCOCC1,-16.98%,
CCOC(=O)CNC(=O)c1cc2n(n1)CCCO2,10.49%,
Cc1ccc2c(ccn2CC(=O)NC[C@@H]2CCCN3CCCC[C@H]23)c1,,26.96%
NC(=O)C1CCN(C(=O)Cc2ccc(Cl)c(Cl)c2)CC1,12.37%,
O=C(O)C(F)(F)F.O=C(c1ccccc1)N1CCCC2(CCN2Cc2cccc(F)c2)C1 (stereo not drawn),54.88%,
CCOCCNc1nc(-c2ccncc2)nc2c1CCNCC2,-3.835%,
CCCn1nnnc1CN1Cc2ccccc2CC1c1nnc(C)o1 (stereo not drawn),14.94%,
Cc1ccc(C(=O)NCCS(=O)(=O)N2CCSCC2)o1,-11.12%,
CCCc1ccc(C(C)Nc2ncnc3c2CCNC3)cc1 (stereo not drawn),81.31%,
O=C1NCC(C(=O)N(Cc2cccc(Br)c2)C2CC2)N1 (stereo not drawn),-2.381%,
CSCC1CCN(C(=O)c2ccccc2NCc2cccnc2)C1 (stereo not drawn),-38.07%,
O=C1CCC(=O)N1CCN1CCC(=Cc2ccccc2)CC1,5.63%,
COCCN1CCCCC12CC(=O)N(c1cccc(C#N)c1)C2.O=C(O)C(F)(F)F (stereo not drawn),50.28%,
Cc1cc(C(=O)N2C[C@@H](C(=O)O)[C@H](c3ccccc3C)C2)c(C)o1,,-7.821%
